# Source: PubChem BioAssay
# An excerpt weighted towards active compounds, which were near 0.9% of everything screened.
# UGM FP inh – blocks M. tuberculosis UGM enzyme; purified UGM, fluorescence polarization probe displacement; inhibition, % at 10 µM; P9WIQ1; AID 504406; hit rate 0.06% among 320,000; in the data active means inhibition above about 10%, passing the limit was not always enough
# FadD28 binding – inhibitors of Mycobacterium tuberculosis FadD28 bisubstrate binding; AID 588549; inhibition, % at 12.5 µM; FadD28 bisubstrate probe binding, fluorescence polarization; hit rate 0.22% among 360,000; in the data active means inhibition above about 8.5%, passing the limit was not always enough
# RecA intein inh – Mtb RecA intein splicing inhibition; P9WHJ3; cell-free RecA intein splicing, fluorescence; inhibition, % (concentration not given with the values); hit rate 0.75% among 290,000; in the data active means inhibition above about 30%;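 further: 0% = vehicle wells and 100% = reference inhibitor control wells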
# Target sequence (P9WHJ3 whole entry, looked up): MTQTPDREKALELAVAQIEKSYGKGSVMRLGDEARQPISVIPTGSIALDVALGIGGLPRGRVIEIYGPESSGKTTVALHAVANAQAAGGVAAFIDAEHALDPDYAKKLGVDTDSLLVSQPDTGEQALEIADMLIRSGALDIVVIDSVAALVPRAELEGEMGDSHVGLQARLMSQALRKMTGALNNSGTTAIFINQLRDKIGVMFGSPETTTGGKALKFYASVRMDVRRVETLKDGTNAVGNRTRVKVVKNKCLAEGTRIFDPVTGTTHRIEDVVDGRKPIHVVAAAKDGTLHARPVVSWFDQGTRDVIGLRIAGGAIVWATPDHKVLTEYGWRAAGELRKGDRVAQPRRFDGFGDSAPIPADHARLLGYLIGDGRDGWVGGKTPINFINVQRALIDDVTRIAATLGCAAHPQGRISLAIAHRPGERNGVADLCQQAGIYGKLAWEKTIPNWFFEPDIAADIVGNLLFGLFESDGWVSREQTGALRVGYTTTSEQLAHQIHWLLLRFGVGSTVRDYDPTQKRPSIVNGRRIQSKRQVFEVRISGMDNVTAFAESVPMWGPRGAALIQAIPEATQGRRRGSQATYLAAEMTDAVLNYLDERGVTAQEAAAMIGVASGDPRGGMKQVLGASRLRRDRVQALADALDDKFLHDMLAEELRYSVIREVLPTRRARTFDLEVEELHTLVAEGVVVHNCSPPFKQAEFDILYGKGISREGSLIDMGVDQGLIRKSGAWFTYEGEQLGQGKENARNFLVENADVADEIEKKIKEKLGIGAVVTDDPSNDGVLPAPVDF
# Rv3671c inh – inhibitors of M. tuberculosis serine protease Rv3671c; AID 2606; P9WHR9; inhibition, % at 5.96 µM; hit rate 0.048% among 320,000; in the data active means inhibition above about 38%;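 further: extracellular domain of Rv3671c used as enzyme; 0% = enzyme with DMSO and 100% = no enzyme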
# TcdB inh – TcdB glycohydrolase inhibition; P18177; TcdB glycohydrolase enzymatic assay, plate reader; inhibition, % at 9.99 µM; hit rate 0.24% among 350,000; AID 652162; in the data active means inhibition above about 10%
# Mtb BioA inh – inhibitors of Mycobacterium tuberculosis BioA enzyme. purified M. tuberculosis BioA enzyme, plate reader. inhibition, % at 9.99 µM. hit rate 0.096% among 360,000; in the data active means inhibition above about 40%
# Numbers without * were called inactive; x = no result given; ! = a repeat was not active.
SMILES,UGM FP inh,FadD28 binding,RecA intein inh,Rv3671c inh,TcdB inh,Mtb BioA inh
COC(=O)c1ccc(NC(=S)Nc2ccc(O)cc2)cc1,2,-2,-2,6,10*,x
N#CC1=C(N)Oc2n[nH]c(-c3cccs3)c2C1c1ccoc1 (stereo not given),1,2,85*,-8,x,-1
CCOc1ccccc1N(C(C)=O)S(=O)(=O)c1ccc(Cl)cc1,-6,-5,-2,4,1,x
COc1ccccc1Oc1cn[nH]c1-c1ccc(O)cc1O,-1,1,-2,1,19*,x
CCC(=O)N(C)C[C@@H]1Oc2cc(-c3cncnc3)ccc2S(=O)(=O)N([C@@H](C)CO)C[C@@H]1C,x,x,x,x,1,-2
COc1ccc(C(=O)/C=C/c2ccc(OC)c(COc3ccccc3F)c2)cc1,-1,2,18,-15,x,-3
COc1cc(NC(=O)c2cccnc2)c(OC)cc1NC(=O)c1ccc(Br)cc1,-1,-3,2,11,x,5
O=C(O)COn1c(-c2ccc(Cl)cc2)nc2ccc(Cl)cc21,0,-4,1,1,10*,x
COC(=O)C1(C)Cc2cc(OC(C)=O)c(OC(C)=O)cc2N1 (stereo not given),-1,x,61*,2,x,x
C[C@H]1CN([C@@H](C)CO)C(=O)c2cc(NC(=O)Nc3ccc(C(F)(F)F)cc3)ccc2O[C@H]1CN(C)C,x,x,x,x,1,4
O=C(C[C@H]1C[C@@H]2c3cc(NC(=O)CC4CC4)ccc3O[C@@H]2[C@@H](CO)O1)NCc1cccnc1,x,x,x,x,-1,-1
Cc1cc2c(c(=O)n1C1CC1)C(c1cccc(Cl)c1)C(C#N)=C(N)O2 (stereo not given),-1,-3,1,-15,x,1
Cc1cc(C(=O)NC2CC(C)(C)Cc3c2cnn3-c2cccc(F)c2)n(C)n1 (stereo not given),1,-2,2,-4,0,20
Cc1ccc(S(=O)(=O)N(C)C[C@H]2Oc3c(NC(=O)Nc4c(C)noc4C)cccc3C(=O)N([C@H](C)CO)C[C@@H]2C)cc1,x,x,x,x,0,2
O=c1[nH]nc(-c2cc(-c3ccccc3)nc3ccccc23)o1,x,-5,x,x,16*,1
Cc1c(C(=O)c2ccccc2)c2ccccn2c1CCc1ccccn1,3,-4,x,0,13*,x
COc1ccc(S(=O)(=O)Nc2ccc3c(c2)C(=O)N([C@H](C)CO)C[C@@H](C)[C@H](CN(C)C(=O)Nc2ccc4c(c2)OCO4)OCCCC[C@H](C)O3)cc1,x,x,x,x,-1,x
O=C(C[C@H]1C[C@@H]2c3cc(NS(=O)(=O)c4ccc(F)cc4)ccc3O[C@@H]2[C@H](CO)O1)NCc1ccccn1,x,x,x,x,0,0
COc1cc2ccccc2cc1C(=O)N/N=C/c1cccnc1,0,-2,0,-4,-10,72*
C[C@@H]1CN([C@@H](C)CO)S(=O)(=O)c2ccc(-c3ccncc3)cc2O[C@@H]1CN(C)Cc1ccc(Oc2ccccc2)cc1,x,x,x,x,14*,-1
Cc1[nH]nc2c1C(c1ccc(-c3ccccc3C#N)o1)C(C#N)=C(N)O2 (stereo not given),3,-5,65*,-17,x,2
COc1ccc(C(=O)c2ccsc2N)cc1,-1,8.6*,0,-8,1,x
CC1C(c2ccc3c(c2)OCO3)c2cc3c(cc2OC1N1CCOCC1)OCO3 (stereo not given),x,-2,x,x,11*,x
C[C@H](CO)N1C[C@H](C)[C@@H](CN(C)C(=O)Nc2ccc3c(c2)OCO3)OCc2cnnn2CCCC1=O,x,x,x,x,2,0
C[C@@H]1CN([C@H](C)CO)S(=O)(=O)c2ccc(-c3ccncc3)cc2O[C@H]1CN(C)Cc1ccc(Oc2ccccc2)cc1,x,x,x,x,-12,-8
SMILES,UGM FP inh,FadD28 binding,RecA intein inh,Rv3671c inh,TcdB inh,Mtb BioA inh
COc1ccc(CC(=O)O/N=C(\N)Cc2cccc3ccccc23)cc1OC,0,-4,32*,-14,0,x
O=C(Nc1ccc(F)cc1)Nc1ccc2c(c1)[C@@H]1C[C@H](CC(=O)N3CCOCC3)O[C@@H](CO)[C@@H]1O2,x,x,x,x,0,0
Fc1ccccc1CNCCC(Cc1ccccc1)c1ccc2c(c1)OCO2 (stereo not given),0,-6,4,3,0,1
COc1ccc(-c2csc(Nc3ccc(S(N)(=O)=O)cc3)n2)cc1,-4,-3,9,4,x,-2
CC(Nc1c[nH]c(=O)[nH]c1=O)c1ccccc1 (stereo not given),0,-1,61*,x,2,-1
CC(Oc1cc2oc(=O)c3c(c2cc1Cl)CCC3)C(=O)NCc1ccccn1 (stereo not given),-2,-1,-3,-8,-1,63*
CCn1c(C)cc(/C=C2\NC(=O)N(CC(=O)Nc3cccc(C)c3)C2=O)c1C,-1,10*,-1,1,x,-2
Fc1ccc(Oc2nc(-c3ccccc3)nnc2C(F)(F)F)cc1,0,0,62*,-5,x,3
Cc1ccc(CNc2ccc(O)cc2)cc1,x,12*,85*,x,x,0
CC(C)=CCOc1c2occc2cc2ccc(=O)oc12,2,-2,0,-12,13*,1
C[C@H]1CN([C@@H](C)CO)C(=O)c2cc(NC(=O)CCC(F)(F)F)ccc2O[C@H]1CN(C)C,x,x,x,x,-1,2
Cc1cccc(N2C(=O)NC(=O)/C(=C/c3cc4c(cc3[N+](=O)[O-])OCO4)C2=O)c1,11*,5,-21,6,-2,x
O=C(CSc1nc2ccccc2c(=O)[nH]1)Nc1ccc([N+](=O)[O-])cc1,2,-2,x,-3,-7,1
COc1ccc(C(=O)NNC(=S)NC(=O)c2cccnc2)cc1,2,0,-4,17,3,x
COc1ccc(-c2csc(/C(C#N)=C\c3ccc(O)c([N+](=O)[O-])c3)n2)cc1OC,0,9.5*,2,-3,1,5
CC1=NN(c2ccccc2)C(=O)/C1=C\c1cc(C)n(C)c1C,1,-1,22,0,0,0
CC(Oc1ccc(Cl)cc1Cl)C(=O)Nc1cccc(O)c1 (stereo not given),1,-4,1,1,0,-23
CCn1c(=O)c([N+](=O)[O-])c(Cl)c2ccccc21,1,-5,41*,0,x,x
CCN1C(=O)/C(=C\c2cccc(OC(=O)c3ccco3)c2)SC1=S,4,0,1,-10,2,-2
C[C@@H]1CN([C@H](C)CO)S(=O)(=O)c2ccc(-c3ccccc3F)cc2O[C@H]1CN(C)Cc1ccncc1,x,x,x,x,0,2
CC(Oc1ccc(Cl)cc1Cl)C(=O)Nc1ccc(O)cc1 (stereo not given),0,-3,6,7,14*,x
N#Cc1nc(Cc2ccccc2)oc1NCc1cccnc1,2,0,1,-1,x,3
Clc1ccc(C2=C3CCCCn4c(-c5ccccc5)c[n+](c43)C2)cc1,1,-3,33*,5,x,4
COc1ccc2c3c(n(C)c2c1)[C@@H](CO)N(C(=O)c1ccc(F)cc1)CC31CCN(CC2CCOCC2)CC1,x,x,x,x,0,x
CCC(=O)N1C[C@H]2[C@@H](c3ccccc31)[C@@H](CO)N2Cc1ccccc1Cl,x,x,x,x,0,0
CC1=C(C(=O)NC2CC(C)(C)Cc3c2cnn3-c2cccc(F)c2)OCCO1 (stereo not given),-3,-1,4,5,1,58*
Cc1cccc2sc(NNC(=O)c3ccc(S(=O)(=O)N4CCc5ccccc5C4)cc3)nc12,0,3,0,11,1,-1
